TMEM16A act = activators or potentiators of mouse TMEM16A chloride channel | Q8BHY3 | HEK293 TMEM16A/YFP-H148Q/I152L, iodide quench fluorescence; stronger effect = lower value | B-score at 10 µM | 340,000 tested, 0.3% active;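 active means fluorescence-ratio B-score plate-corrected deviation score at least 3 library SD below zero, with starting fluorescence score within 5 deviations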;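 further: channel opened by trigger with iodide after compound preincubation; score built on the fluorescence ratio of max minus min over baseline; more negative score means more quench and so TMEM16A activation or potentiation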
CHT block = human CHT choline transport inhibition; AID 488975; 310,000 tested, 0.86% active; Q9GZV3; CHT-expressing cells, membrane potential dye, choline response; stronger effect = lower value; B-score at 10 µM;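 active means B-score over 3 SD under the library average, and starting fluorescence ratio not unusually high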;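 further: choline stimulus applied at its EC90 after an EC20 pre-addition; B-score computed on integrated fluorescence ratio after choline addition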
CHT PAM = allosteric activators of human choline transporter CHT; CHT-expressing cells, membrane potential dye, choline EC20; stronger effect = higher value; LV-AA mutant CHT in HEK293 cells; Q9GZV3; 310,000 tested, 0.49% active; B-score at 10 µM; AID 488977;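 active means initial fluorescence not abnormally high and integrated response B-score, plate-corrected, over 3 SD above library mean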
TMEM16A inh = inhibitors of mouse TMEM16A calcium-activated chloride channel; Q8BHY3; HEK293 TMEM16A/YFP iodide influx fluorescence, ionomycin; normalized B-score (activity score, 25-100; higher = stronger inhibition) at 10 µM; 310,000 tested, 1.2% active;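 active means ratio plate-corrected score three or more library SD toward inhibition, starting fluorescence score within five deviations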;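 further: score derived from kinetic fluorescence span divided by baseline fluorescence per well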
TMEM16A reconf = reconfirmed blocker of mouse TMEM16A calcium-activated chloride channel; HEK293 TMEM16A/YFP-H148Q, iodide quench fluorescence; ionomycin added to raise cell calcium; 2,300 tested, 39% active; shares compounds with TMEM16A inh; inhibition, % at 10 µM;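 active means mean duplicate percent inhibition, scaled so buffer wells are 0 and the reference blocker 100, over three buffer SD above buffer mean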
TMEM16A Ca cntr = counter-screen for TMEM16A inhibitors: effect on calcium mobilization | AID 652231 | TMEM16A/YFP HEK293, Fluo4 calcium mobilization | 2,300 tested, 2% active | shares compounds with TMEM16A inh | calcium response (% of ionomycin), % at 10 µM;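 active means duplicate-averaged calcium signal over 20% of the ionomycin maximum, relative to buffer baseline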;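 further: each well's signal is peak minus trough fluorescence divided by its pre-addition baseline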
Parental YFP cnt = counter-screen for TMEM16A inhibitors: effect in parental YFP-HEK293 cells. shares compounds with TMEM16A inh. AID 652233. YFP ratio F(max-min)/F0 at 10 µM. 2,300 tested, under 10 active. iodide YFP quench, ionomycin;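 active means yellow fluorescent protein signal ratio exceeding the buffer control mean by over 5 SD of those controls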;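 further: ratio is mean of duplicate wells from kinetic YFP trace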
ClC-1 rat inh = rat ClC-1 inhibition, TMEM16A specificity screen. shares compounds with TMEM16A inh. CHO ClC-1-YFP, iodide influx fluorescence quench; iodide control reads 0, buffer control 100. 2,300 tested, under 10 active. ratio percent, % at 10 µM;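 active means duplicate-mean ratio percent above the mean of iodide-only control wells, which defines zero, plus 5 of their SD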;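 further: higher percent means stronger block of ClC-1 iodide influx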
Target sequence (P35524 whole entry, looked up): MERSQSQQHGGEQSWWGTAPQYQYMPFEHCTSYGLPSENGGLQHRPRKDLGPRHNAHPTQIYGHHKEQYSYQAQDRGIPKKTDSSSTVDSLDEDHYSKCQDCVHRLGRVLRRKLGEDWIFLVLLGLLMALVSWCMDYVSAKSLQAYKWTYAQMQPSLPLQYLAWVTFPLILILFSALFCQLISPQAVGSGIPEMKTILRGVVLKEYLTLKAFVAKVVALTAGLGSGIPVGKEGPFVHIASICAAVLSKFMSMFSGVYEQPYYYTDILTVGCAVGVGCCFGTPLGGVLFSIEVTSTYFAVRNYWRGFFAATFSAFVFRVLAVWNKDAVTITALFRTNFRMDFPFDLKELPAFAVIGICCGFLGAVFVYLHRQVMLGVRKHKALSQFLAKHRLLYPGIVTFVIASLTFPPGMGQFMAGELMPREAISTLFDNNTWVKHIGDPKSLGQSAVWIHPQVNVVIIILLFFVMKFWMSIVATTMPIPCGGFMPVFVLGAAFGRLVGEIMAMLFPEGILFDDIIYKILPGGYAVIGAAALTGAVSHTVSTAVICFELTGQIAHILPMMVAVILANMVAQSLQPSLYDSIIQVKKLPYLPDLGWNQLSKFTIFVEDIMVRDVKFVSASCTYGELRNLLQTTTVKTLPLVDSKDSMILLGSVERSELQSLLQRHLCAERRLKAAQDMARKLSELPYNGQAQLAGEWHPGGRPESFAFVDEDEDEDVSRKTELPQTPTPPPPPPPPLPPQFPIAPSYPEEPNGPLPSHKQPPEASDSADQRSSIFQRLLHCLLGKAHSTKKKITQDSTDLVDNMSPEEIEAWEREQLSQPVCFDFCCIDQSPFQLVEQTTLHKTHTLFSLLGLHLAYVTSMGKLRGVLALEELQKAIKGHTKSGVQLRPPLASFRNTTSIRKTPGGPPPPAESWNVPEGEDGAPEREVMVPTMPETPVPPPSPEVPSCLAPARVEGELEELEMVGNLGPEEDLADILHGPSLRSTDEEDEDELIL
Each line names hits and unclear results; the compound was inactive in the other large screens (follow-up assays come after a bar, where shown). Rows were chosen to be rich in hits. Some 2.3% of all compounds tested hit in one or more screens of this group.

Cc1nnc(SCC(=O)Nc2cc(C(F)(F)F)ccc2N2CCOCC2)o1	none
CCCCc1cc(=O)oc2cc(OCC(=O)NCC3CCC(C(=O)O)CC3)ccc12 (stereo unspecified)	none
CCCCNC(=O)COC(=O)c1ccc(F)cc1Cl	none
Cc1cc(C)n2cc(CSc3nncn3C)nc2n1	none
CC(=O)Nc1nc(=S)ss1	none
CCn1cc(C(=O)NCc2ccccn2)c(=O)c2cc(F)c(N3CCN(C)CC3)cc21	none | TMEM16A reconf inactive | TMEM16A Ca cntr inactive | Parental YFP cnt inactive | ClC-1 rat inh inactive
COc1ccc([C@@H]2[C@@H]3C(=O)N(C(C)(C)C)C(=O)[C@@H]3[C@]3(C)C(=O)N(c4ccc(C(F)(F)F)cc4)C(=O)N23)cc1	none
COCc1c(C(=O)OCC(=O)c2c(N)n(CC(C)C)c(=O)n(C)c2=O)oc2ccccc12	TMEM16A inh 25 | TMEM16A reconf inactive | TMEM16A Ca cntr inactive | Parental YFP cnt inactive | ClC-1 rat inh inactive
Clc1ccc(CSC2=NCCCN2)cc1Cl	none
COc1ccc(S(=O)(=O)N2CCCCC2)cc1NC(=O)COC(=O)c1ccco1	none (no result: CHT block, CHT PAM, TMEM16A inh)
CCOC(=O)c1c(NC(=O)CSc2nnc(-c3ccccc3C)n2C)sc(C(C)=O)c1C	TMEM16A inh 25 | TMEM16A reconf inactive | TMEM16A Ca cntr inactive | Parental YFP cnt inactive | ClC-1 rat inh inactive
COc1cc2c(cc1NC(=O)c1cc(-c3ccncc3)nc3ccc(C)cc13)oc1ccccc12	TMEM16A inh 25 | TMEM16A reconf inactive | TMEM16A Ca cntr inactive | Parental YFP cnt inactive | ClC-1 rat inh inactive
C/C(=N\OC(=O)NC1CCCCC1)c1sc(-c2ccccc2)nc1C	TMEM16A inh 25 | TMEM16A reconf 25% | TMEM16A Ca cntr inactive | Parental YFP cnt inactive | ClC-1 rat inh inactive
COc1ccc(CCNc2ncnc3sccc23)cc1OC	TMEM16A act -7.8, TMEM16A inh 100 | TMEM16A reconf 24% | TMEM16A Ca cntr inactive | Parental YFP cnt inactive | ClC-1 rat inh inactive
COCCSc1nnc(NC(=O)COC)s1	none
CCSc1nnc(NC(=O)CSc2nccn2-c2cccc(C)c2C)s1	TMEM16A inh 25 (no result: TMEM16A act) | TMEM16A reconf inactive | TMEM16A Ca cntr inactive | Parental YFP cnt inactive | ClC-1 rat inh inactive
O=C(Nc1cccc(C(F)(F)F)c1)c1cccnc1NCCc1ccccc1	TMEM16A inh 25 | TMEM16A reconf inactive | TMEM16A Ca cntr inactive | Parental YFP cnt inactive | ClC-1 rat inh inactive
N#CC1=C(N)NC(SCC(=O)O)=C(C#N)C12CCCC2	none
Nc1nc(SCC(=O)N2CCc3ccccc3C2)[nH]c(=O)c1-c1ccccc1	none | TMEM16A reconf inactive | TMEM16A Ca cntr inactive | Parental YFP cnt inactive | ClC-1 rat inh inactive
CNC(=O)NC(=O)CSc1nnc(-c2ccco2)n1-c1ccccc1	none
CCOC(=O)N1CCN(c2ccc(C(=O)c3ccccc3)cc2F)CC1	TMEM16A inh 100 | TMEM16A reconf 23% | TMEM16A Ca cntr inactive | Parental YFP cnt inactive | ClC-1 rat inh inactive
CCC1CCCCN1CCCNC(=O)C1CCC(CNS(=O)(=O)c2c(C)cc(C)cc2C)CC1 (stereo unspecified)	none
COc1ccc(C2CC(c3ccccc3)=NN2S(=O)(=O)c2ccccc2)cc1 (stereo unspecified)	none | TMEM16A reconf 55% | TMEM16A Ca cntr inactive | Parental YFP cnt inactive | ClC-1 rat inh inactive
N#CCCN1CCN(C(=S)c2ccc(-c3cc(Cl)ccc3Cl)o2)CC1	none
CC(C)[C@H](NC(N)=O)C(=O)NNC(=O)COc1cccc(C(F)(F)F)c1	none
C/C(=N\NC(=O)c1ccc(-c2ccccc2)cc1)c1cccc(N)c1	none
O=C(COC(=O)COc1ccccc1)Nc1ccc(Br)cc1Br	none (no result: CHT block, CHT PAM, TMEM16A inh)
Cc1ccccc1OCC(=O)N/N=C/c1cc2ccccc2nc1Cl	TMEM16A inh 25 | TMEM16A reconf 20% | TMEM16A Ca cntr inactive | Parental YFP cnt inactive | ClC-1 rat inh inactive
CC(=O)c1c[nH]c2ccc(C)cc2c1=O	TMEM16A inh 100 | TMEM16A reconf inactive | TMEM16A Ca cntr inactive | Parental YFP cnt inactive | ClC-1 rat inh inactive
COc1cc(OC)cc(C(=O)NCC(=O)OC(C)C(=O)NC(C)C2CC3CCC2C3)c1 (stereo unspecified)	none (no result: CHT block, CHT PAM, TMEM16A inh)
COc1ccnc(Oc2cccc(C(F)(F)F)c2)c1C(=O)N/C=N/OCc1ccccc1F	none
CC(C)(CNS(=O)(=O)c1cccs1)N1CCOCC1	none (no result: CHT block, CHT PAM, TMEM16A inh)
Cc1cc(C)c(S(=O)(=O)Nc2ccccc2-c2ccccc2)c(C)c1	TMEM16A inh 25 | TMEM16A reconf inactive | TMEM16A Ca cntr inactive | Parental YFP cnt inactive | ClC-1 rat inh inactive
COc1ccc(CCNc2oc(COc3ccc(Br)cc3)nc2C#N)cc1OC	TMEM16A inh 100 | TMEM16A reconf inactive | TMEM16A Ca cntr inactive | Parental YFP cnt inactive | ClC-1 rat inh inactive
O=C(CSc1nc2ccccc2o1)Nc1ccc(N2CCOCC2)c(Cl)c1	TMEM16A inh 100 | TMEM16A reconf 24% | TMEM16A Ca cntr inactive | Parental YFP cnt inactive | ClC-1 rat inh inactive
O=C(O)c1ccccc1OCCN1CCCC1=O	none
O=c1cc(-c2cccc([N+](=O)[O-])c2)[nH][nH]1	none
O=C(CCNS(=O)(=O)c1ccc(OC(F)(F)F)cc1)N1CCN(C/C=C/c2ccccc2)CC1	TMEM16A inh 25 | TMEM16A reconf inactive | TMEM16A Ca cntr inactive | Parental YFP cnt inactive | ClC-1 rat inh inactive
CCCCOC(=O)c1ccc(NC(=O)COC(=O)C2CSC3(C)CCC(=O)N23)cc1 (stereo unspecified)	TMEM16A inh 25 | TMEM16A reconf 30% | TMEM16A Ca cntr inactive | Parental YFP cnt inactive | ClC-1 rat inh inactive
CCOC(=O)N1CCN(C(=O)C2CCCN(S(=O)(=O)c3ccc(C)cc3)C2)CC1 (stereo unspecified)	none
O=S(=O)(c1cccc2nsnc12)N1CCN(Cc2ccccc2)CC1	none
O=C(O)Cn1cc(C(=S)N2CCOCC2)c2ccccc21	TMEM16A inh 25 | TMEM16A reconf inactive | TMEM16A Ca cntr inactive | Parental YFP cnt inactive | ClC-1 rat inh inactive
CCCCOC(=O)C1Cc2ccccc2C(=O)O1 (stereo unspecified)	TMEM16A inh 100 | TMEM16A reconf inactive | TMEM16A Ca cntr inactive | Parental YFP cnt inactive | ClC-1 rat inh inactive
CC(=O)Oc1ccc(-c2cccc(C(=O)NCC(=O)O)c2)cc1	TMEM16A inh 25 | TMEM16A reconf inactive | TMEM16A Ca cntr inactive | Parental YFP cnt inactive | ClC-1 rat inh inactive

Assay outcomes as filed in PubChem.
